Measurements published in PubChem BioAssay (Tox21).
Results filed as inconclusive are left out. Activity calls are given as the source filed them. Calls come from the whole dose curve; as a rule, active = well fitted activation curve with a large enough effect in the repeat runs; inconclusive = weak or mixed curves; inactive = flat fitted curve, though single readings scatter.

Test: A CellTox Green Cytotoxicity Assay to monitor cytotoxicity in HepG2 cells - 32 hour (AID 1224883); note: nearly all actives have a fitted effect of over 50% in size
Conditions: CellTox Green fluorescence; series mostly up to 76.8 µM; cytotoxicity increase: at the top concentration
Description: National Center for Advancing Translational Sciences [NCATS]
NIH Chemical Genomics Center [NCGC]
U.S. Environmental Protection Agency [EPA]
National Institutes of Environmental Health Sciences [NIEHS]
National Toxicology Program [NTP]
Cell-based models are critical for drug discovery. Determining the natural cytotoxic effects resulting from test compounds is an essential research activity. A CellTox Green Cytotoxicity Assay to monitor cytotoxicity in real time of continues cell culture during 40 hours of the compound treatment was used to screen Tox21 10K library compounds in HepG2 cells. CellTox Green Cytotoxicity Assay is a nonlytic, homogeneous, biofluorescent method to measure cytotoxicity in cell culture after experimental manipulation. The assay system uses a proprietary asymmetric cyanine dye that is excluded from viable cells but preferentially stains the dead cell's DNA. […] Viable cells produce no appreciable increases in fluorescence. Therefore, the fluorescence signal produced by the binding interaction with dead cell DNA is proportional to cytotoxicity.
The mixture of HepG2 cell suspension and reagents were dispensed at 600cells/6 ul/well in 1536-well tissue culture treated black solid bottom plates using a Multidrop dispenser. After the assay plates were incubated at a 37 C/5% CO2 incubator for 5 hours, 23 nL of compounds dissolved in DMSO, positive and negative controls was transferred to the assay plate by a pintool work station. The plates were incubated at 37 C for 40 hours. The fluorescence intensity were measured at 0h, 8h, 16h, 24h, 32h and 40h time points using ViewLux plate reader during compound treatment.
% is set by controls: 0 for no effect and ±100 for the full control effect.

SMILES | cytotoxicity increase
CN1[C@@H]2CC[C@H]1CC(NC(=O)n1c(=O)[nH]c3ccccc31)C2 (stereo not given in full) | -1.69% [at 35.3 µM] (inactive)
Nc1nc(F)nc2c1ncn2[C@@H]1O[C@H](CO)[C@@H](O)[C@@H]1O | -13% [at 35.3 µM] (inactive)
CCOC(=O)Cn1c(=O)sc2cccc(Cl)c21 | 27.9% (inactive)
CC(C)(C)CC(C)(C)N | 7.72% (inactive)
C=CC(=O)OCCCCCC | 0.0217% (inactive)
CC1CCN(CCCC(=O)c2ccc(F)cc2)CC1 | -11.4% [at 35.3 µM] (inactive)
[O-][N+](=Nc1ccccc1)c1ccccc1 | 0.717% (inactive)
NS(=O)(=O)c1cc2c(cc1Cl)NC(CSCc1ccccc1)=NS2(=O)=O | -7.05% [at 35.3 µM] (inactive)
COC[C@H](c1ccc(C(F)(F)F)cc1)N1CCN(C2(C)CCN(C(=O)c3c(C)ncnc3C)CC2)C[C@H]1C | 10.3% [at 35.3 µM] (inactive)
CCN1CCN(c2cc3c(cc2F)c(=O)c(C(=O)O)cn3C2CC2)CC1 | -0.544% [at 35.3 µM] (inactive)
CC(=O)O[C@H](CC(=O)[O-])C[N+](C)(C)C | -15.6% (inactive)
O=C(CCOCCOCCOCCOCCC(=O)Nc1c(I)cc(I)c(C(=O)O)c1I)Nc1c(I)cc(I)c(C(=O)O)c1I | 4.41% [at 35.3 µM] (inactive)
OCCN1C[C@H](O)[C@@H](O)[C@H](O)[C@H]1CO | -13.4% [at 35.3 µM] (inactive)
C=C(C)C1CC=C(C)C(O)C1 (stereo not given) | 0.718% (inactive)
CC(C)(C)C(=O)/C=C/c1ccc(Cl)cc1 | 1.34% (inactive)
CCC(=O)/C=C/c1ccc(OC)cc1 | 5.63% (inactive)
Cc1ncc(CSSCc2cnc(C)c(O)c2CO)c(CO)c1O | -17% [at 35.3 µM] (inactive)
NCCNC(=O)c1ccc(Cl)cn1 | -2.08% [at 35.3 µM] (inactive)
O=C1OC(=O)c2cc([N+](=O)[O-])ccc21 | -8.91% (inactive)
CNc1ncnc2nc[nH]c12 | -1.34% (inactive)

SMILES | cytotoxicity increase
O=c1[nH]c2ccccc2c(=O)n1CCCl | -17.8% [at 35.3 µM] (inactive)
O=C(O)Cc1cc(I)c(Oc2cc(I)c(O)c(I)c2)c(I)c1 | 1.65% [at 35.3 µM] (inactive)
C1CCCCCCCCCCC1 | -10.5% [at 15.8 µM] (inactive)
OC/C=C/c1ccccc1 | 1.69% (inactive)
COC(=O)C1=C(C)NC(C)=C(C(=O)OCC(C)=O)C1c1ccccc1[N+](=O)[O-] (stereo not given) | 0.832% [at 35.3 µM] (inactive)
CCC(C(=O)NC(N)=O)c1ccccc1 (stereo not given) | -12.7% (inactive)
CCCOc1ccccc1-c1nc2n[nH]nc2c(=O)[nH]1 | -10.4% [at 35.3 µM] (inactive)
CN(C)N=Nc1ccccc1 | -4.79% (inactive)
C[C@H]1O[C@@H](n2cc(F)c(=O)[nH]c2=O)[C@H](O)[C@@H]1O | -21% [at 35.3 µM] (inactive)
C1=C\CC/C=C\CC/C=C\CC/1 | 1.05% (inactive)
CCCCN(CCO)CCO | -6.74% (inactive)
CCC(C)OC(=O)N1CCCCC1CCO (stereo not given) | -13.1% (inactive)
O=C(O)/C=C/c1ccc(Cn2ccnc2)cc1 | -5.6% [at 35.3 µM] (inactive)
Cc1ccc(N)cc1[N+](=O)[O-] | 1.32% (inactive)
C=C(C)C(=O)OCCC(C)OC(=O)C(=C)C (stereo not given) | 3.6% (inactive)
COc1cc(O)cc(O)c1 | -8.94% [at 35.3 µM] (inactive)
CO[Si](OC)(OC)OC | -2.98% (inactive)
CCCCCCOC(=O)c1ccccc1O | 20.2% (inactive)
CCCC(=O)O[C@]1(C(=O)CCl)[C@@H](C)C[C@H]2[C@@H]3CCC4=CC(=O)C=C[C@]4(C)[C@@]3(F)C(=O)C[C@@]21C | -14.5% [at 35.3 µM] (inactive)
CCCCCOC(=O)Nc1nc(=O)n([C@@H]2O[C@H](C)[C@@H](O)[C@H]2O)cc1F | 1.48% [at 35.3 µM] (inactive)
